High-throughput results deposited in PubChem by National Center for Advancing Translational Sciences (NCATS).
Cruzain noTriton – cruzain (T. cruzi) inhibition without detergent. P25779. purified cruzain, Z-FR-AMC fluorescence, no detergent. Potency, µM, most hits filed as inhibitors. hit rate 2.3% among 200,000; also: nearly all actives have a fitted effect of over 40% in size
Target sequence (P25779 123-467 limits assumed): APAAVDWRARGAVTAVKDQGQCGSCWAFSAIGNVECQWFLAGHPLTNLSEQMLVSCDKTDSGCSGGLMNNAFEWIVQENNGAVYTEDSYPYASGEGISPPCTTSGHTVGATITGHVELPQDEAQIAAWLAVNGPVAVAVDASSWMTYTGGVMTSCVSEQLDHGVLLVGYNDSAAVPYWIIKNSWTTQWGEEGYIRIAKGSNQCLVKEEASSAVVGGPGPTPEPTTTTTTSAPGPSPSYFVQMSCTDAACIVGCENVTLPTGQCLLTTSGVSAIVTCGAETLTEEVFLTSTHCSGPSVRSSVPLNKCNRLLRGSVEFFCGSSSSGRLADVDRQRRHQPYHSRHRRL
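Purified cruzain at 1.5 nM, pre-incubated 15 min with compound at room temperature in 100 mM sodium acetate pH 5.5, 5 mM DTT, 0.00005% Triton X-100. Reaction started with 2 uM Z-FR-AMC; AMC fluorescence increase over 60 s gives rate.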
Cruzain inh Det – cruzain (T. cruzi) inhibition with detergent. Potency, µM, hits mostly inhibitors. purified cruzain, Z-FR-AMC fluorescence, 0.01% Triton. hit rate 0.43% among 200,000; also: nearly all actives have a fitted effect of over 40% in size
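Detergent-containing run (0.01% Triton X-100) in acetate buffer pH 5.5 with 5 mM DTT: enzyme at 1.5 nM final, 15 min compound preincubation at room temperature, then 2 uM Z-FR-AMC substrate. Activity taken as 60 s fluorescence increase at 360/450 nm.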
Numbers stand for hits; . = inactive; ? = inconclusive; ! = not active in a repeat. In the library only some 2.5% were active in any assay of this set; here they are far more common. Calls follow the shape of the dose curve; as a rule, active = well fitted curve in the direction sought with a large enough effect; inconclusive = small, poorly fitted or top-dose-only effect, or another doubt; inactive = no such curve, though single readings can be large; an effect the other way counts as inactive or inconclusive.

SMILES	Cruzain noTriton	Cruzain inh Det
COc1cccc(N2CCN(C(=O)c3cc4c(=O)n(Cc5cccs5)ccc4nc3C)CC2)c1	?	.
CC(C)c1ccc(C2c3c(-c4ccccc4O)n[nH]c3C(=O)N2Cc2ccncc2)cc1 (stereo unspecified)	.	.
Cc1cccc(-n2ncc3c(Nc4ccc(Oc5ccc(Cl)cc5)cc4)ncnc32)c1	25.1µM	.
CC(=O)c1ccc(NC(=O)CCCN2C(=O)/C(=C/C(C)=C/c3ccccc3)SC2=S)cc1	32µM	.
COc1cccc(-c2nc(-c3ccccc3)no2)c1	.	.
COc1ccc(NC(=O)C2(c3ccc(NC(=O)c4ccc(OC)c(OC)c4)cc3)CCCC2)cc1	.	.
O=C(Nc1ccc(-c2cn3ccccc3n2)cc1)c1ccco1	.	.
O=C(NCc1ccco1)c1sc2cc(Cl)ccc2c1Cl	25µM	?
O=C(NN1CCOCC1)c1cc(-c2cccs2)nc2ccccc12	.	.
COc1cc(Cl)c(C)cc1NC(=O)c1cnc(N2CCOCC2)c2ccccc12	?	.
CCOC(=O)Cc1ccc(NC(=O)N2CCOc3ccc(C)cc32)cc1	.	.
Cc1ccc(/C=C2/SC(=S)N(CCC(=O)N3CCN(c4ccccc4)CC3)C2=O)cc1	.	.
CC(C)(C)c1ccc(-c2csc(NC(=O)CN3C(=O)NC4(CCCCC4)C3=O)n2)cc1	7.9µM	.
C/C(=N\Nc1nc(-c2cc(C)ccc2C)cs1)c1cc2c(ccc3ccccc32)oc1=O	7.9µM	.
O=C(NCc1ccco1)c1sc2ccccc2c1Cl	25µM	?
O=C(Nc1ccc(-c2cn3ccccc3n2)cc1)c1ccc(Cl)cc1	13µM	.
C[C@@H](C(=O)Nc1ccc2ccccc2c1)[C@@H]1C[C@@]1(C)[C@@H](NC(=O)c1ccccc1)c1ccccc1	?	.
COc1ccccc1CNC(=O)CN1C(=O)COc2ccc(S(=O)(=O)N3CCC(C)CC3)cc21	.	.
Cc1ccc(NC(=O)CC2S/C(=N/N=C/C=C/c3ccccc3)NC2=O)cc1Cl (stereo unspecified)	5µM	.
CCCCCCNc1nc(NCc2ccco2)nc(OCC)n1	.	.
COc1cccc(Nc2nnc(-c3cc4ccc(O)cc4oc3=O)s2)c1	.	.
COc1ccc(-c2nc(C)c(CCNC(=O)c3ccccc3Br)s2)cc1OC	?	.
COc1ccc(/C=C(\C#N)c2nc3ccc(C)cc3[nH]2)cc1Oc1ccc(C(F)(F)F)cc1[N+](=O)[O-]	5µM	.
CCCCCCCCNc1nc(Cl)nc(NCc2ccco2)n1	16µM	.
CCNC(=O)CN1C(=O)NC2(CCCCCC2)C1=O	.	.
SMILES	Cruzain noTriton	Cruzain inh Det
COc1ccccc1/C=C/C=C1N=C(/C=C/c2ccc(Cl)cc2)OC/1=O	16µM	.
COC(=O)c1cc2oc(C)cc2n1Cc1cccc(Cl)c1	.	.
COc1ccc2c(c1)c1c(c(=O)n(-c3ccc(C)cc3)c(=O)n1CC(=O)N1CCCC1)n2C	.	.
O=C(c1cc2sccc2n1Cc1ccc(F)cc1)N1CCN(c2nc3ccccc3s2)CC1	13µM	.
Cc1cc(C)n(C(C)CC(=O)Nc2ccc(C)c(F)c2)n1 (stereo unspecified)	.	.
CC(/C=C1\SC(=S)N(CC(=O)N2CCN(c3ccccc3)CC2)C1=O)=C\c1ccccc1	10µM	.
Cc1ccc(-n2c(C)cc(/C=N/NC(=O)CC3(C)OCCO3)c2C)cc1	.	.
CCOc1ccc(N2C(=O)N(Cc3ccc(C)cc3C)c3ccccc3S2(=O)=O)cc1	25µM	.
Cc1sc2ncnc(Sc3ccccc3C(=O)Nc3ccc(C#N)cc3)c2c1C	.	.
O=C1c2cccc(O)c2C(=O)c2c(O)cccc21	.	.
Cc1cc(C)nc(N/N=C/c2ccccc2)n1	.	.
COc1cc(OC)cc(N2C(=O)N(Cc3ccc(C(C)(C)C)cc3)c3ccccc3S2(=O)=O)c1	4µM	.
COC(=O)c1sc2cc(C(F)(F)F)cnc2c1-c1ccccc1	.	.
CCCCOc1ccc(/C=C/C(=O)Nc2ccc(C(N)=O)cc2)cc1	15.8µM	.
CCCC(=O)C1=C(c2cccc(OC)c2)N(C(=O)CCC)n2c(C)nnc2S1	?	.
COc1ccccc1NC(=O)Cn1c(=O)n(Cc2ccccc2)c(=O)c2c1c1cc(C)ccc1n2C	.	.
O=C(CSc1oc(-c2ccccc2)nc1S(=O)(=O)c1ccc(Cl)cc1)c1ccccc1	?	.
N#C/C(=C\c1cccc(Oc2ccc(C(F)(F)F)cc2[N+](=O)[O-])c1)c1nc2ccccc2[nH]1	.	.
Cn1c(=O)n(C)c2cc(S(=O)(=O)N3CCOCC3)ccc21	.	.
COc1ccc(Nc2oc(-c3ccco3)nc2S(=O)(=O)c2ccc(F)cc2)cc1	25.1µM	.
Cc1cc(Cl)ccc1OCC(=O)N(Cc1sccc1C)C1CCS(=O)(=O)C1 (stereo unspecified)	.	.
COc1ccc(-n2cc(C(=O)NCCc3ccc(C)cc3)c3ccccc3c2=O)cc1	25.1µM	.
[O-][Br+2]([O-])O	.	22µM!
Cc1ccc(CC(NC(=O)c2ccccc2)C(=O)N2CCCC2C(=O)O)cc1 (stereo unspecified)	.	.
CC(C)=CCCC(C)C1CC[C@@]2(C)C3=C(CC[C@@]12C)C1(C)CCC(O)C(C)(C)C1CC3 (stereo partly specified)	?	.
SMILES	Cruzain noTriton	Cruzain inh Det
C[C@]12CC[C@H](O)CC1=CC[C@H]1[C@@H]2CC[C@@]2(C)C(N(CCO)CCO)CC[C@@H]12 (stereo partly specified)	.	.
CCOc1ccc(-c2cc(C(=O)NCc3ccccc3Cl)c3ccccc3n2)cc1	.	.
Cc1nc(SCC(=O)c2cc3ccccc3oc2=O)c(C#N)c(C)c1C(=O)Nc1ccccc1	13µM	.
COc1ccc(Cl)cc1NC(=O)Cc1ccc(NC(=O)N2CCCCc3ccccc32)cc1	.	.
Cc1nc(N2CCCC2)ncc1C(=O)N1CCN(c2ccc(Cl)cc2)CC1	?	.
C=C1CC[C@H](O)C/C1=C/C=C1\CCC[C@]2(C)[C@@H]([C@H](C)CCCC(C)(C)O)CC[C@@H]12	.	.
Oc1cc(O)c2c(c1)O[C@@H](c1ccc(O)c(O)c1)[C@H](O[C@@]1(c3cc(O)c(O)c(O)c3)Oc3cc(O)cc(O)c3[C@H](O)[C@@H]1O)C2	.	.
Cn1ncc(C(=O)N2CCN(c3ccc(F)cc3)CC2)c1C1CCN(C(=O)OC(C)(C)C)CC1	?	.
Cc1ccc(NC(=O)CC2S/C(=N/N=C/c3c[nH]c4ccccc34)NC2=O)cc1 (stereo unspecified)	20µM	.
COc1cc(OC)cc(N2C(=O)N(CC(=O)c3ccc(F)cc3)c3ccccc3S2(=O)=O)c1	?	.
Cn1nnnc1Sc1ncnc2scc(-c3ccccc3)c12	16µM	.
COc1ccc(S(=O)(=O)NCc2cccn2Cc2cccc(C)c2)cc1OC	.	.
COc1cc(C)cc2c(-c3c(O)cc(O)c4c3C[C@H](C)N[C@@H]4C)cc(-c3cc(-c4c(O)cc(O)c5c4C[C@H](C)N[C@@H]5C)c4cc(C)cc(OC)c4c3O)c(O)c12	.	.
COc1ccc(NC(=O)N2CCc3c(sc4c3CCCC4)C2c2ccc(F)cc2)cc1 (stereo unspecified)	?	.
COc1ccc(Cl)cc1Nc1nc(-c2sc(NC(=O)c3ccccc3)nc2C)cs1	6.3µM	.
